Hits are enriched below; roughly 0.65% of the tested compounds scored in any of these assays.
AMA1 RON2 block – inhibitors of Plasmodium falciparum AMA1-RON2 interaction | AlphaScreen AMA1-biotinylated RON2 peptide binding | Potency, µM (top dose mostly 58.2 µM), hits mostly inhibitors | hit rate 0.2% among 360,000; active = well fitted inhibition curve with a large enough effect; inconclusive = small, poorly fitted or top-dose-only effect; inactive = no such curve, though single readings can be large or run the other way; note: nearly all actives have a fitted effect of over 45% in size
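AMA1 (3D7) with his tag at 25 nM final met compounds first, then biotinylated RON2 peptide at 25 nM; detection used donor plus acceptor beads, 10 µg/mL apiece, read by AlphaScreen after 30 min at room temperature.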
NS1 function inh – influenza NS1 inhibition. hit rate 0.4% among 270,000. Potency, µM (highest dose often 46.1 µM). AID 2326; note: actives are rising curves; nearly all actives have a fitted effect of over 50% in size
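Read-out: OD600 growth recovery of NS1-expressing budding yeast. Cells grown overnight at 30C in -URA glucose medium, washed, resuspended and diluted 1:100 in 2% galactose assay medium, pH 6.0. Same strain lacking NS1 served as positive control.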
SARS PLP yeast – SARS-CoV PLP inhibition in yeast | S. cerevisiae expressing SARS-CoV PLpro, growth rescue | Potency, µM (highest dose often 32.9 µM), actives largely listed as activators | hit rate 0.19% among 330,000; note: nearly all actives have a fitted effect of over 55% in size
Flu NS1 inh – influenza NS1 function inhibition validation; activity change, negative = inhibition, % at 32.9 µM; 1,400 tested, under 10 active; AID 492980; influenza NS1 function cell assay, 15-point titration; shares compounds with NS1 function inh
Flu PR8 replic – influenza NS1 inhibitors: inhibition of influenza A/PR/8/34 replication; shares compounds with NS1 function inh; MDCK infected influenza A/PR/8/34, virus titer TCID50; hits give low values; virus titer (log TCID50), log10 TCID50 at 5 µM; hit rate 30% among 95; call rule not given here
Hits are given with their value; – = inactive; ? = inconclusive; · = no result shown. Unless noted, calls come from the whole dose curve.

SMILES	AMA1 RON2 block	NS1 function inh	SARS PLP yeast	Flu NS1 inh	others
O=C(COC(=O)/C=C/c1cccs1)Nc1nc(-c2cccc(Br)c2)cs1	–	–	–	·
CCCNC(=O)C1(C)CCCN(Cc2ccccc2Cl)C1 (configuration not stated)	–	·	·	·
Cc1c(C)c2ccc(OC(C)C(=O)N[C@@H](Cc3c[nH]c4ccccc34)C(=O)O)c(C)c2oc1=O (some centres not stated)	–	10µM	–	–
Cc1ccc(C(=O)NC2CCCC2)cc1S(=O)(=O)N1CCCCC1	–	–	–	·
O=C(CSc1nc2ccccc2c(=O)n1-c1ccc(F)cc1)Nc1ccc(C(=O)O)cc1	–	14µM	–	?
COc1ccc(/C=C\C(=O)NCc2ccc3c(c2)cc(C)n3C)cc1OC	?	11µM	–	–	Flu PR8 replic=–
COc1cc(OC)c2cc(C(=O)N[C@H](C(=O)N3CCC[C@H]3C(=O)O)C(C)C)n(C)c2c1	–	–	–	·
N[C@@H](Cc1c[nH]c2ccccc12)C(=O)O	·	–	–	·
Cc1ccc(-n2c(SCC(=O)NNC(=S)Nc3ccccc3)nc3ccccc3c2=O)cc1	–	4.5µM	–	–
N#CC1=C(N)OC2=C(CC/C2=C\c2ccccc2)C1c1ccccc1 (configuration not stated)	–	0.891µM	–	?
COc1cc([N+](=O)[O-])ccc1NC(=O)CN1CCOCC1	–	·	–	·
O=c1cc(O)c2sc3nc(-c4ccccc4)cc(C(F)(F)F)c3c2[nH]1	–	?	–	–
Cc1ccc(C(=O)NCc2ccco2)cc1S(=O)(=O)N1CCCCC1	–	–	–	·
CC(=O)Nc1ccnn1C1CCN(C(=O)c2cccc(C)c2C)CC1	–	–	–	·
CC(C)c1ccc(NC(=S)NN2C(C)CCCC2C)cc1 (configuration not stated)	–	·	?	·
O=C(NCCS(=O)(=O)N1CCN(Cc2ccccc2)CC1)c1ccccc1	–	·	–	·
C=C1CCN([C@@H](Cc2ccccc2)C(=O)NCc2ccc(Cl)cc2)S(=O)(=O)c2ccccc21	–	·	·	·
OCC(O)C1OC(Nc2ccc(Cl)cc2)C(O)C1O (configuration not stated)	–	?	–	·
CC(C1CC1)N(C(=O)NC1CCS(=O)(=O)C1)c1ccccc1 (configuration not stated)	–	?	–	–
Cc1cccc(NC(=S)N=Nc2c(O)n(C)c3ccc(S(=O)(=O)N4CCOCC4)cc23)c1	–	?	–	–
Cc1cc2cc(CNC(=O)c3cccs3)ccc2n1C	–	?	–	–
CN(C)S(=O)(=O)c1cccc(COC(=O)CN2CCCCCC2=O)c1	–	–	–	·
Oc1ccccc1/C=N/Nc1ccccc1	–	–	–	·
CSCc1nnc(NC(=O)c2ccc(S(=O)(=O)N(CC(C)C)CC(C)C)cc2)o1	·	–	–	·
CNC(=O)c1ccsc1NC(=O)c1ccc(S(=O)(=O)N2CCCc3ccccc32)cc1	–	?	–	·
SMILES	AMA1 RON2 block	NS1 function inh	SARS PLP yeast	Flu NS1 inh	others
CCOc1ccc(C(C#N)N2CCOCC2)cc1OC (configuration not stated)	–	15.8µM	–	?
CS(=O)(=O)c1ccc(-c2sc3ccccc3c2C(=O)N2CCN(c3ccc(F)cc3)CC2)cc1	–	·	–	·
CCn1nnc(-c2ccccc2NS(=O)(=O)c2ccc(S(=O)(=O)N3CCCCCC3)cc2)n1	–	–	–	·
COc1ccccc1C(=O)NC(=S)/C=C1/N(C)c2ccccc2C1(C)C	?	–	–	·
COc1ccc(C(C(=O)NCC2CCCO2)N(C(=O)c2snc(C(N)=O)c2N)c2ccccc2C)cc1OC (configuration not stated)	–	–	–	·
N#C/C(=C(/O)CSc1nnc(Cc2cccs2)n1C1CCCCC1)c1nc2ccccc2[nH]1	–	18µM	–	–
CCC(C)N(C(=O)COC(=O)c1[nH]c(C)c(C(C)=O)c1C)C1CCS(=O)(=O)C1 (configuration not stated)	–	3.2µM	–	–
O=C(Nc1ccccc1)Nc1n[nH]c2nnc(-c3ccccc3)c(-c3ccccc3)c12	–	–	–	·
Cn1c(/N=C/c2c(O)ccc3ccccc23)nc2ccccc21	–	11µM	?	?
COc1ccc(C2=Nn3c(nnc3-c3ccccc3OC)SC2)cc1OC1CCOC1 (configuration not stated)	·	·	–	·
COc1ccc(-c2cnnn2-c2ccc(NC(=O)c3ccc(S(=O)(=O)N4CCCCC4)cc3)cc2)cc1OC	–	5µM	–	–	Flu PR8 replic=7.3
Cc1sc2ncnc(N/N=C/c3ccc(O)cc3)c2c1C	–	–	–	·
O=C(CCCOc1ccc(Cl)cc1Cl)N/N=C/c1ccccc1	–	–	–	·
CCOc1ccc2[nH]c(C)c(CN3CCN(CC)CC3)c(=O)c2c1	–	–	–	·
CCOC(=O)C1C(=O)CC(C)(O)C(C(=O)OCC)C1c1ccc([N+](=O)[O-])cc1 (configuration not stated)	–	–	–	·
O=C(Nc1ccccc1C(=O)O)c1cccc(NS(=O)(=O)c2ccc(Br)cc2)c1	–	7.94µM	–	–
NNC(=O)c1csc(Cc2c(Cl)sc3ccc(Cl)cc23)n1	–	?	–	–
O=C(CCNC(=O)c1ccc(Cl)cc1)NNC(=O)c1ccc(F)cc1	–	·	–	·
COC(=O)c1c(NC(=O)CSc2nnc(-c3ccco3)n2Cc2ccccc2)sc(C)c1C	–	–	–	·
CC(C)CN(C(=O)C(C)N1C(=O)c2ccccc2C1=O)c1c(N)n(Cc2ccccc2)c(=O)[nH]c1=O (configuration not stated)	–	·	·	·
O=C(NCC(=O)N1CCN(c2ccccn2)CC1)c1ccc(Br)o1	–	–	–	·
O=C(Nc1ccccc1C(=O)O)c1cccc(S(=O)(=O)Nc2ccc(Br)cc2)c1	–	–	–	·
Cc1ccc(CNCCCSc2ncccn2)cc1	–	–	?	·
CC(C)C(=O)Nc1ccc(C(=O)Nc2nnc(C(C)(C)C)s2)cc1	–	–	–	·
CCCn1c(C(C)Nc2nc(C)cs2)nc2cc(Cl)c(Cl)cc21 (configuration not stated)	–	–	?	·
SMILES	AMA1 RON2 block	NS1 function inh	SARS PLP yeast	Flu NS1 inh	others
CCCn1c(=O)c(Cc2ccccc2)c(O)c2ccccc21	–	?	–	–
Cc1ccc(N2CC(C(=O)Nc3nc4ccc(S(C)(=O)=O)cc4s3)CC2=O)cc1 (configuration not stated)	–	–	–	·
COc1ccc(C2(CNC(=O)CCC(=O)O)CCCC2)cc1	–	12.6µM	–	–
NC(Cc1c[nH]c2ccccc12)C(=O)NCc1ccccc1 (configuration not stated)	–	?	–	–
O=C(CN1CCCCCC1=O)OCc1ncc(-c2ccccc2)o1	–	0.45µM	–	–	Flu PR8 replic=–
Cc1ccc(NS(=O)(=O)c2cccc(C(=O)NCCc3c[nH]c4ccccc34)c2)c(C)c1	–	11µM	–	–
COc1ccccc1-c1ncn(Cc2cccc(-c3ccccc3)c2)c1-c1cc(C)cc(C)c1	–	·	·	·
COc1ccc(OC)c(S(=O)(=O)n2nnc3ccccc32)c1	–	?	–	–
CCn1c(SCC(=O)O)nnc1-c1cc2c(C)nn(-c3ccccc3)c2s1	–	?	–	–
Cc1nc2ccc(-c3nc4ccccc4[nH]3)cc2[nH]1	–	?	–	–
Cc1cccc(C)c1NC(=O)CCS(=O)(=O)c1cccc2nonc12	–	?	–	–
CCOC(=O)c1c(-c2ccco2)csc1N	–	1.26µM	–	?
CCOc1ccc(NC(=O)c2cccnc2C(=O)O)cc1	–	4.5µM	–	–
COc1cc(/C=C/C(=O)O)cc(S(=O)(=O)Nc2ccccc2Oc2ccccc2)c1OC	–	?	–	–
O=C(c1cc2nc(-c3ccco3)cc(C(F)(F)F)n2n1)N1CCCCCC1	–	–	–	·
COc1ccc(N2CCN(C(=O)NC(=O)c3ccccc3)CC2)cc1	–	–	–	·

Bioassay records as filed in PubChem.
